We go through 39 compounds from PubChem BioAssay AID493168 (National Center for Advancing Translational Sciences (NCATS), 2011).

SMILES strings stand for the structures. Inconclusive results are not listed. Values without a mark were called inactive. Activity calls are given as the source filed them. Calls come from the whole dose curve; as a rule, active = well fitted inhibition curve with a large enough effect; inconclusive = small, poorly fitted or top-dose-only effect, or effect the other way; inactive = flat fitted curve, though single readings scatter.
Potency is the fitted concentration of half-maximal effect.

This test deals with Ubiquitin carboxyl-terminal hydrolase 2 (Homo sapiens) (UniProt O75604). The test can be described thus: Confirmation Assay for Inhibitors of Ubiquitin-specific Protease USP2a Using CHOP2 as the Reporter.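 For activity change, negative = inhibition: plate controls were DMSO wells for no effect and full inhibition by NEM control for full effect.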 Note: nearly all actives have a fitted effect of over 55% in size. To be noted: USP2 core, Ub-CHOP2 coupled reporter fluorescence; series mostly up to 38.3 µM; activity change, negative = inhibition: at the top concentration. The essentials: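 Ub-CHOP2 cleavage coupled to reporter activation was read by fluorescence after 60 min at RT, with 25 nM final Ub-CHOP2 and substrate. Enzyme (10 nM final USP2 core) first sat 30 min with compound; data were normalized to NEM and fitted to concentration-response curves.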
Ubiquitin carboxyl-terminal hydrolase 2 (Homo sapiens), sequence (O75604 whole entry, looked up): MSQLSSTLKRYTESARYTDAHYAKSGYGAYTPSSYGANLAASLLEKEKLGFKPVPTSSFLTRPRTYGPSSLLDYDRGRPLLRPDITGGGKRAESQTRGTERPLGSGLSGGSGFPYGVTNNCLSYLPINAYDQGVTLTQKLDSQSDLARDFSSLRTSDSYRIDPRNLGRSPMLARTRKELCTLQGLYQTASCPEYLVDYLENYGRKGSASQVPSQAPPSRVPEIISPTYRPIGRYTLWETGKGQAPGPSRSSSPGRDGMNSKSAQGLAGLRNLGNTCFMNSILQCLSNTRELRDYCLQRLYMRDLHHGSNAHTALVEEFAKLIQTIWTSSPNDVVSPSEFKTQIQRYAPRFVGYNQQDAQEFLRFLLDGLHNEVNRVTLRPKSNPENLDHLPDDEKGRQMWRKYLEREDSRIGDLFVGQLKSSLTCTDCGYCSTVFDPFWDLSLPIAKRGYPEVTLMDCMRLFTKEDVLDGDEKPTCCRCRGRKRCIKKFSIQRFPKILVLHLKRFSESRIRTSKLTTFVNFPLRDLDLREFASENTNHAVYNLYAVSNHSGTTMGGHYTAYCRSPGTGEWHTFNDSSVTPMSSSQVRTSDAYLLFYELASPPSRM
For the compound `COc1cc(NC(=O)COC(=O)CSc2ccccc2F)c(C)cc1[N+](=O)[O-]`, the “activity change, negative = inhibition” value is -2.68%.

Turning to `CC(=O)COc1ccc2c(-c3ccccc3)cc(=O)oc2c1`, the “activity change, negative = inhibition” value is 7.04%.

In the case of `O=C(Cc1ccccc1)Nc1cccc(N2CCCC2)c1`, the “activity change, negative = inhibition” value is -9.77%.

For the compound `Cc1ccc2c(c1)c1c3n2CCN(C(=O)Cn2c(-c4ccccc4)noc2=O)C3CCC1` (centres undefined), the “activity change, negative = inhibition” value was -6.27%.

Turning to `Cc1cc(=O)n2[nH]c(-c3sccc3-n3c(C)ccc3C)cc2n1`, the “activity change, negative = inhibition” value is -6.92%.

In the case of `Cc1noc(NS(=O)(=O)c2ccc(N3CC(O)=C(c4ccccc4)C3=N)cc2)c1C`, the “activity change, negative = inhibition” value is 3.36%.

Regarding `CC(C)C(C(=O)O)N1C(=O)/C(=C/C=C/c2ccco2)SC1=S` (centres undefined), the Potency was 6.56 µM (active).

Regarding `COC(=O)c1ccccc1NC(=O)CSc1nc(O)cc(=O)n1C1CCCC1`, the “activity change, negative = inhibition” value is -0.685%.

For `CCOc1ccc2nc(NC(=O)Nc3ccccc3)sc2c1`, the “activity change, negative = inhibition” value is -2.42%.

On to `Cc1noc(/C=C/NCc2cccnc2)c1S(=O)(=O)N(C)CC(=O)N1CCc2ccccc21`, for which the “activity change, negative = inhibition” value is 0.283%.

As to `CC1=NN(C(=O)c2csc(C)c2C)C(O)(C(F)(F)F)C1` (centres undefined), the “activity change, negative = inhibition” value was 7.72%.

`CCOC(=O)N1CCN(C(=O)c2cc3c(ccc4ccccc43)oc2=O)CC1`: the “activity change, negative = inhibition” value is 0.893%.

Regarding `CNc1cccccc1=S`, the “activity change, negative = inhibition” value was 1.21%.

Regarding `CCOc1ccccc1C(=O)NC1CC2CCCC(C1)N2C1CC1` (centres undefined), the “activity change, negative = inhibition” value was 5.99%.

For the compound `Cc1cc(NC(=O)COC(=O)CCCOc2ccc(Cl)cc2C)no1`, the “activity change, negative = inhibition” value was -1%.

Take `C[C@@H]1CN([C@@H](C)CO)C(=O)c2cc(NC(=O)CCC(F)(F)F)ccc2O[C@H]1CN(C)S(=O)(=O)c1ccc(Cl)cc1`: the “activity change, negative = inhibition” value was 0.826%.

Regarding `CCN(Cc1ccncc1)C(=O)c1cccs1`, the “activity change, negative = inhibition” value is -0.752%.

With `CC1CCN(CC(O)COc2cccc(F)c2)CC1` (centres undefined), the “activity change, negative = inhibition” value was 2.47%.

Turning to `Nc1nc(NCCO)nc(NCC2CCCO2)c1[N+](=O)[O-]` (centres undefined), the “activity change, negative = inhibition” value was 3.3%.

Turning to `COCCNCC(=O)N1CCCCCC1`, the “activity change, negative = inhibition” value was 0.293%.

Consider `Cc1ccccc1N=C1NC(=O)CS1`, for which the “activity change, negative = inhibition” value is 4.13%.

As to `C#CCOCCOCCOCCNc1nc(N2CCN(C(=O)CCCCCCCCCCNC(=O)Cn3cc(CCCCCN)nn3)CC2)nc(N2CCN(C(=O)CCCCCCCCCCNC(=O)[C@H]([C@@H](C)CC)n3cc(CCCCCN)nn3)CC2)n1`, the Potency was 4.65 µM (active).

Take `O=C(CCS(=O)(=O)c1ccc(Br)s1)NC1CCCC1`: the “activity change, negative = inhibition” value is -2.3%.

Turning to `CCOC(=O)C1CCN(C(=O)COC(=O)c2c(C)c(CC)nc3ccccc23)CC1`, the “activity change, negative = inhibition” value is -0.67%.

Take `Cc1cc2c(c(=O)n1CC1CCCO1)C(c1ccco1)C(C#N)=C(N)O2` (centres undefined): the “activity change, negative = inhibition” value is 6.21%.

As for `Nc1c(C(=O)NC2CC2)sc2nc3c(c(-c4ccco4)c12)CC/C3=C/c1ccco1`, the Potency is 7.36 µM (active).

Regarding `Cc1nc2n(n1)CC(O)CS2` (centres undefined), the “activity change, negative = inhibition” value was 4.62%.

Regarding `Cc1ccc(NC(=O)CSc2nnc(COc3ccc(C#N)cc3)n2-c2ccccc2)cc1C`, the “activity change, negative = inhibition” value is 1.15%.

Regarding `O=C(O)C(Cc1ccccc1)N1C(=O)/C(=C/C=C/c2ccco2)SC1=S` (centres undefined), the Potency is 7.36 µM (active).

Take `COc1ccc(-c2csc(N3CCN(C(=O)c4ccco4)CC3)n2)cc1`: the “activity change, negative = inhibition” value was -3.7%.

With `COc1cccc(NC(=O)Cc2ccccc2)c1`, the “activity change, negative = inhibition” value is 0.289%.

As for `O=C(CSc1nc2ccccc2[nH]1)Nc1ccc2c(c1)OCCO2`, the “activity change, negative = inhibition” value is -2.85%.

For the compound `Cc1ccc(N2CCN(C(=O)CCc3nc4ccccc4[nH]3)CC2)c(C)c1`, the “activity change, negative = inhibition” value was 3.5%.

With `Cc1ccc(NC(=O)c2onc(C)c2Cl)cc1`, the “activity change, negative = inhibition” value is -4.53%.

Regarding `CC(C)c1ccc(CCNC(=O)c2ccc([N+](=O)[O-])cc2)cc1`, the “activity change, negative = inhibition” value is -1.71%.

Regarding `COc1ccc(OCC(=O)NCCNC(=O)c2cccnc2)cc1`, the “activity change, negative = inhibition” value is 1.94%.

Consider `COc1ccc(/C=N/NC(=O)c2nn(-c3ccccc3)c(=O)c3c(N)scc23)cc1`, for which the “activity change, negative = inhibition” value was -4.38%.

For `O=C(CN1CCC(O)CC1)N1c2ccccc2C=Cc2ccccc21`, the “activity change, negative = inhibition” value was -6.07%.

For the compound `Cc1c(C(=O)Nc2ccc3c4c(cccc24)CC3)cccc1[N+](=O)[O-]`, the “activity change, negative = inhibition” value is 1.37%.
